# Most compounds without a hit are left out; they make up all but 6.9% or so of the library.
# Her2 expr inh = inhibitors of human Her2 kinase expression; P04626; AID 645; HER2 level % of control, % at 10 µM; SKBR-3 HER2 protein level, AlphaScreen, 18-24 h; stronger effect = lower value; actives 0.69% (n = 65,000);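 active = HER2 level under 5% of the carrier-only control; inconclusive = no clear call, values can overlap the other calls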;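 note: 100% = DMSO carrier and 0% = 500 nM PU-H71 HSP90 inhibitor; lower value means stronger loss of Her2 protein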
# M1 antagonist = blocks the rat M1 muscarinic receptor response to acetylcholine; CHO-M1 cells, Fluo-4 calcium, ACh EC80 antagonist mode; stronger effect = lower value; AID 628; actives 3.4% (n = 64,000); B-score at 10 µM;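 active = calcium fluorescence response, raw or row-and-column corrected B-score, differing from the plate sample mean either way at a set confidence level, mostly lower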
# M1 ag = agonists of M1 muscarinic receptor; actives 3% (n = 64,000); B-score at 10 µM; AID 626; CHO-M1 cells, Fluo-4 calcium fluorescence, agonist mode; stronger effect = higher value;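 active = fluorescence rise, raw or as B-score row- and column-corrected plate score, outside the 99.7% band of its plate's samples, either direction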
# FXIIa inh mix = factor XIIa (human) inhibition, mixture screen | purified FXIIa, fluorogenic substrate, pooled mixtures | AID 684 | actives 0.2% (n = 62,000) | inhibition, % at 5 µM;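 note: 0% = enzyme without compound and 100% = no enzyme blank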
# FXIa mix inh = inhibitors of human coagulation factor XIa, pooled mixtures; P03951; purified FXIa, fluorogenic substrate; inhibition, % at 5 µM; actives 0.19% (n = 62,000); AID 680;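 note: each value is inhibition by a whole ten-compound pool holding the compound; 0% = enzyme with no mixture and 100% = wells lacking enzyme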
# Target sequence (P03951 19-387 limits assumed): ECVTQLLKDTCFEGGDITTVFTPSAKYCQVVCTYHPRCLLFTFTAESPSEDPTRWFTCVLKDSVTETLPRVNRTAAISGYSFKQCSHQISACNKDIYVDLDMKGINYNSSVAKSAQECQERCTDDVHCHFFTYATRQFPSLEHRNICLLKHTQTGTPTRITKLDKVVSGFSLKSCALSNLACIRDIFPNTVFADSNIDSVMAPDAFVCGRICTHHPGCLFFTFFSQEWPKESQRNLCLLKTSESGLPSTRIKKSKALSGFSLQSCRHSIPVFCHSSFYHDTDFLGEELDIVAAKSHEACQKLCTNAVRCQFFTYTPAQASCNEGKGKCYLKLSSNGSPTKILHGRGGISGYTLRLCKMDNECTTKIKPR
# Target sequence (P03951 388-625 limits assumed): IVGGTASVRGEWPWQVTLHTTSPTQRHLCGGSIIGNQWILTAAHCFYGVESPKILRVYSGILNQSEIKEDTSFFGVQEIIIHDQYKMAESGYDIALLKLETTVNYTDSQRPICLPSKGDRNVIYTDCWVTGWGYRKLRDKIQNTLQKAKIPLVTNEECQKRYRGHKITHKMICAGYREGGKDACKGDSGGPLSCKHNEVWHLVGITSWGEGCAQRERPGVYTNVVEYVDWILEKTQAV
# JNK3 inh = inhibitors of human JNK3 kinase. P53779. inhibition, % at 8 µM. purified JNK3 kinase activity, HTS. actives 0.61% (n = 60,000). AID 746; in the data active = inhibition above about 17%;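 note: 0% = DMSO and 100% = reference inhibitor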
# M1 agonist conf = rat M1 muscarinic agonism, confirmation | shares compounds with M1 ag | CHO-M1 cells, Fluo-4 calcium fluorescence, agonist mode; actives lie on both sides | fluorescence change (max-min) at 10 µM | actives 19% (n = 1,700);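 active = fluorescence change differs from the solvent-only DMSO control mean at a set confidence level in both duplicate runs; inconclusive = differs from solvent-only control mean in just one of two runs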;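 note: an EC20 dose of acetylcholine follows compound addition during the same imaging run; raw fluorescence intensity difference in instrument units with no normalization to controls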
# M4 agonist ctr = activates rat M4 receptor in counter-screen for M1 agonists; shares compounds with M1 ag; CHO M4/Gqi5 cells, Fluo-4 calcium fluorescence, agonist mode; actives lie on both sides; fluorescence change (max-min) at 10 µM; actives 9% (n = 1,700); AID 1741;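 active = fluorescence change differing from the plate's solvent-only control wells at 99.7% confidence in both duplicates, whether higher or lower; inconclusive = differs from solvent controls in only one of two duplicates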
# An asterisk follows results filed as active; u = inconclusive; x = not tested or not shown. Cut-off read from the data, not from the text of the source, unless noted: active = inhibition above about 20% (passing the limit was not always enough); inactive = the rest.
SMILES,Her2 expr inh,M1 antagonist,M1 ag,FXIIa inh mix,FXIa mix inh,JNK3 inh,others
O=C(CCCn1c(=O)c2sccc2n(CC(=O)OCc2ccccc2)c1=O)NCc1ccco1,80.7,-1.41,4.68*,-19.0,-11.3,2.7,M1 agonist conf=-28.4*;M4 agonist ctr=-72.1*
COC(=O)C1=C(C)NC(=O)CC1c1cccc(Cl)c1Cl (stereo not given),77.2,0.00121,3.82*,11.5,6.4,-6.4,M1 agonist conf=u;M4 agonist ctr=-47.4
COc1ccccc1C(=O)NC(=Nc1nc2ccccc2o1)NC(=O)c1ccccc1OC,53.2,-0.456,6.44*,x,x,3.6,M1 agonist conf=u;M4 agonist ctr=-50.1
Cc1[nH]nc2c1C(c1ccoc1)C(C#N)=C(N)O2 (stereo not given),113.0,0.59,-0.0194,-1.1,4.8,1.9,
CC12CCC(c3c(C(=O)Nc4nccs4)nn(-c4ccccc4)c31)C2(C)C (stereo not given),152.7,0.153,-0.272,-0.4,4.6,10.4,
COc1ccccc1C1c2c(oc3ccc(Cl)cc3c2=O)C(=O)N1c1cc(C)on1 (stereo not given),57.6,0.19,-0.0552,8.6,-6.3,6.2,
O=C(c1cncc(Br)c1)N1CCCc2ccccc21,112.8,0.284,0.327,x,x,-10.7,
COc1cc2c(cc1OC)CN(S(=O)(=O)c1ccc3c(c1)OCCO3)CC2,85.8,-0.338,-1.36,11.3,7.6,-1.3,
O=C(NCc1ccccn1)C1CCN(S(=O)(=O)N2CCCC2)CC1,127.7,-1.07,0.645,-1.2,26.6*,x,
Cc1cc(C)cc(OCC(=O)Nc2cccc(-c3nnc(-c4ccco4)o3)c2)c1,94.7,-0.73,4.54*,4.6,-0.3,1.8,M1 agonist conf=-30.3*;M4 agonist ctr=-54.7
CC(CN1CCOCC1)OC(=O)c1ccc(Br)cc1 (stereo not given),64.4,-0.592,33.7*,5.9,8.7,-2.5,M1 agonist conf=u;M4 agonist ctr=-35.1
O=C(Cc1ccccc1)NCc1nc2ccccc2[nH]1,96.9,-0.527,-0.524,x,x,2.9,
COc1ccc(S(=O)(=O)N2Cc3ccccc3CC2C(=O)Nc2ccc(O)cc2)cc1OC (stereo not given),104.4,-0.666,4.02*,1.8,-5.5,5.0,M1 agonist conf=-4.02;M4 agonist ctr=-23.7
CN(C)c1nc2n(c(=O)n1)C(C#N)CS2 (stereo not given),144.4,2.96*,-0.059,x,x,1.8,
CCC(C(=O)Nc1nccs1)(C(F)(F)F)C(F)(F)F,126.5,-0.526,7.39*,x,x,-5.8,
Cc1ccccc1-n1c(=O)cc(N2CCC3(CC2)OCCO3)[nH]c1=O,120.0,-0.504,0.568,x,x,x,
NC(=O)c1oc2ccccc2c1NC(=O)c1ccc(F)cc1,64.2,-0.0395,-0.174,0.2,2.0,26.4*,
COCCNC(=O)C1CC(=O)N(CCc2ccccc2)C1 (stereo not given),93.4,0.0883,-0.0443,0.8,-0.5,-0.8,
COc1ccc(-c2nc(C#N)c(NC(C)c3ccccc3)o2)cc1OC (stereo not given),76.3,0.227,0.152,0.2,6.8,-2.3,
Cc1ccc(S(=O)(=O)c2cc3c(=O)n4ccccc4nc3n(CC3CCCO3)c2=N)cc1 (stereo not given),130.8,-1.47,-0.0165,12.4,6.5,1.0,
COc1ccc(CCNC(=O)c2ccc3nc(-c4ccco4)c(-c4ccco4)nc3c2)cc1OC,86.1,-1.04,8.51*,6.7,19.4,0.7,M1 agonist conf=-1.94;M4 agonist ctr=-18.6
COC(=O)C1=C(N)Oc2cc(C)oc(=O)c2C1c1ccncc1 (stereo not given),201.5,0.845,0.557,x,x,-1.0,
COc1ccc(C2=CC(c3ccc(OC)c(OC)c3)n3nnnc3N2)c(OC)c1 (stereo not given),120.1,0.73,0.95,-1.7,-2.6,3.4,
CCn1c(C)nc2cc(C(=O)OC(C(F)(F)C(F)F)C(F)(F)C(F)F)ccc21,152.9,-0.79*,11*,-4.2,9.6,0.4,M1 agonist conf=2.77;M4 agonist ctr=-51.1
CSc1cccc(NS(=O)(=O)c2ccc3c(c2)oc(=O)n3C)c1,89.1,-1.23,-3.98*,3.0,4.2,-4.0,M1 agonist conf=-15.4;M4 agonist ctr=-35.3
SMILES,Her2 expr inh,M1 antagonist,M1 ag,FXIIa inh mix,FXIa mix inh,JNK3 inh,others
O=C(c1ccco1)c1nnn(Cc2ccccc2)c1-c1ccccc1,82.4,0.0117,-0.0639,-15.6,6.1,-4.2,
Cc1cc(NC(=O)CSc2nc(-c3cccs3)cc(C(F)(F)F)n2)no1,66.8,-0.232,0.893,x,x,6.7,
CC(C)COC(=O)C1[C@H]2C(=O)N(Cc3cccs3)C[C@]23C=C[C@H]1O3 (stereo not given in full),122.5,2,0.162,-0.4,2.3,-1.4,
CCN(CCNC(=O)CN1CCN(Cc2ccc(Cl)cc2)C1=O)c1ccccc1,75.2,-0.0309,0.0146,0.2,-13.9,x,
Cc1cc(C)nc(/N=c2/ssnc2Cl)c1,92.4,0.0299,6.33*,9.1,-5.5,-6.7,M1 agonist conf=-7.89;M4 agonist ctr=u
C=CCOc1c(Cl)cc(C2NC(=O)NC(C)=C2C(=O)OC)cc1Cl (stereo not given),101.5,0.189,-0.432,-1.1,3.2,-3.6,
Cc1ccc(N(C(=O)Cn2nnc3ccccc32)C(C(=O)NCc2ccco2)c2ccc(C)o2)cc1 (stereo not given),52.0,0.0463,0.224,4.5,7.2,-11.3,
CCC(NC(=O)Nc1nccs1)(C(F)(F)F)C(F)(F)F,103.5,0.0182,-1.46,x,x,5.9,
O=C(NCc1ccc(N2CCCC2=O)cc1)Nc1cccc(Cl)c1,81.3,-0.165,0.136,7.9,1.6,0.0,
CCOC(=O)c1coc(CNC(=O)c2c(C)oc3c2CCCC3)c1,90.2,0.272,14.6*,13.3,3.6,-0.8,M1 agonist conf=u;M4 agonist ctr=-48.7
CC1(C)CC(=O)c2c(noc2-c2ccccc2)C1,106.8,-0.339,0.195,4.1,9.9,9.1,
CN(C)CCCNC(CC(=O)Nc1ccc(Cl)cc1)C(=O)O (stereo not given),128.4,0.522,-0.304,7.9,1.3,0.3,
COc1ccccc1NC(=O)N1CCN(c2cc(-c3ccccc3)nc3ncnn23)CC1,80.1,-0.334,6.28*,2.2,6.5,0.2,
COc1ccccc1NC(=O)c1cc2n(n1)C(C(F)(F)F)CC(c1ccc3c(c1)OCO3)N2 (stereo not given),94.0,0.803*,-0.282,5.1,5.7,4.5,
CCOC(=O)N1CCN(c2c(NCCCN(CC)Cc3ccccc3)c(=O)c2=O)CC1,91.1,1.24,-0.0853,6.4,6.6,-2.3,
O=C(Nc1cccc(Cl)c1N1CCCC1)c1cc2ccccc2o1,61.9,-0.287,-0.2,-37.9,8.0,1.3,
CC(C)[C@H](NC(=O)[C@@H]1CSCN1C(=O)OC(C)(C)C)C(=O)NCC1CCC(C(=O)O)CC1 (stereo not given in full),98.5,1.01,1.84*,7.0,-1.6,-1.9,M1 agonist conf=-4.43;M4 agonist ctr=u
O=C(Nc1ccc(F)cc1)c1cc(S(=O)(=O)N2CCCCC2)cs1,113.0,0.727,-0.129,0.6,1.0,x,
CCCN(CCC)S(=O)(=O)c1ccc(C(=O)N2CCC(=O)c3ccccc32)cc1,112.9,-2.76*,3.26*,-0.6,9.5,4.0,M1 agonist conf=-18.4;M4 agonist ctr=-64.5
Cc1cc(=O)oc2ccc(OCC(=O)N(Cc3ccc(F)cc3)Cc3ccco3)cc12,108.6,-2.41*,6.36*,0.9,-31.8,3.5,M1 agonist conf=u;M4 agonist ctr=-37.1
Cc1cccc(N(CC(=O)NCc2ccc3c(c2)OCO3)C(=O)CCC(=O)Nc2ccccn2)c1,-29.6*,0.0494,-0.772,19.4,3.7,-4.4,
CSCC[C@H](NC(=O)OC(C)(C)C)c1nnc(SCC(=O)Nc2c(C)cccc2C)o1,94.0,2.04*,1,-0.1,5.3,1.2,

# Assay outcomes as filed in PubChem BioAssay.
